D3 ag – activates the human D3 dopamine receptor. AID 652048. D3R DiscoveRx beta-arrestin cells, luminescence, 90 min. P35462. actives 0.58% (n = 410,000). max activation, %; in the data active = max activation above about 30%; note: 0% is about no effect
Target sequence (P35462 whole entry, looked up): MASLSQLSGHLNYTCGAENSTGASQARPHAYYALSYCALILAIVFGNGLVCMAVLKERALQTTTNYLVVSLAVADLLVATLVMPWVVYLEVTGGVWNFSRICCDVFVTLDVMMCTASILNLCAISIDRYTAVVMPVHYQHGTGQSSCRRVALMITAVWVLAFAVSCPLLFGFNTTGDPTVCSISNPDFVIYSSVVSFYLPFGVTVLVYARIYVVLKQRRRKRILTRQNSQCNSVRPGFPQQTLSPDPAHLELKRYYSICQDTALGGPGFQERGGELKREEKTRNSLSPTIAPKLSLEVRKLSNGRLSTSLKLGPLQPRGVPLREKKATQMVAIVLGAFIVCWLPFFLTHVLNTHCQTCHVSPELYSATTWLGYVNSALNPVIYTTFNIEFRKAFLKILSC
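Agonist mode: compounds and dopamine controls were applied to plated cells for 90 min at 37 degrees C after an overnight attachment at 1500 cells/well. Luminescent read-out followed 30 - 60 minutes at room temperature with DiscoveRx detection reagent.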
D3 antag – blocks the human D3 dopamine receptor | D3R cells, DiscoveRx beta-arrestin luminescence, antagonist mode; hits give low values | max response, negative = inhibition, % | actives 2.5% (n = 360,000) | AID 652054; in the data active = max response below about -50%; inconclusive = no clear call, values can overlap the other calls; note: % is set by controls: 0 for no effect and ±100 for the full control effect
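Cells plated overnight at 1500 cells/well, then exposed to library compounds with dopamine controls for 90 minutes at 37 degrees C. DiscoveRx reagent added for 30–60 minutes at room temperature; luminescence read, quantitative HTS format.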
IL-1B inflam inh – inhibitors of inflammasome signaling (IL-1 beta secretion) | THP-1 LPS/ATP IL-1B secretion, AlphaLISA, 16 h; hits give low values | activity change, % at 57.5 µM | actives 4.7% (n = 360,000); in the data active = activity change below about -50%; inconclusive = mostly about -30% to -49%; note: % is set by controls: 0 for no effect and ±100 for the full control effect
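Secreted IL-1B measured by AlphaLISA bead assay after 16 h compound exposure of THP-1 cells; compounds (final up to 57.5 uM) added 1 h before LPS (250 ng/mL) and ATP (1.25 mM) stimulation; lower signal means less secretion.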
ClpP mod – qHTS Assay for Activators of ClpP. purified B. subtilis ClpP, FRET peptide cleavage, 20 min. Potency, µM (doses to about 57.5 µM), for the others: top-dose activity change, negative = active. ATP-dependent Clp protease proteolytic subunit (Bacillus subtilis (strain 168)), P80244. AID 651965, 2013. actives 1.9% (n = 340,000); active = well fitted falling curve with a large enough effect; inconclusive = small, poorly fitted or top-dose-only effect; inactive = no such curve, though single readings can be large or run the other way; note: potency is the fitted concentration of half-maximal effect; the source files actives as falling curves though it sought activators and does not explain the sign; nearly all actives have a fitted effect of over 65% in size
Target sequence (P80244 whole entry, looked up): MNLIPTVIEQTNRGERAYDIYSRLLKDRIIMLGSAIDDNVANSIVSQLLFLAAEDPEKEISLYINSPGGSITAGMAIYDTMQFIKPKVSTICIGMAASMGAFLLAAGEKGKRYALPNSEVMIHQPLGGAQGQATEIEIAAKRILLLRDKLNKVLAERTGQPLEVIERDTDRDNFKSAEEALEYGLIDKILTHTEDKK
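FRET quenching reversal measured ClpP activation: 10 microg/mL B. subtilis ClpP at pH 8 with the FRET-FV decapeptide, read at 430 nm after 320 nm excitation. The 20-min minus 0-min signal was scaled between DMSO/no-enzyme wells and ADEP (5.8 microM final).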
DT40 TDP1 CPT – DT40-hTDP1 cell growth loss with CPT; chicken DT40 Tdp1-/-;hTDP1 cells + 20 nM CPT, ATP luminescence, 48 h; Potency, µM (titrated, usually from 46.2 µM), for inactives: top-dose activity change, negative = growth inhibition, usual class: inhibitors; actives 12% (n = 420,000); AID 686979; note: potency is the fitted concentration of half-maximal effect; % is set by controls: 0 for no effect and ±100 for the full control effect; nearly all actives have a fitted effect of over 55% in size
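Chicken DT40 Tdp1-/- cells complemented with human TDP1, 400 cells/well, exposed to compounds plus 20 nM camptothecin for at least 48 h at 37 C; viability read as ATP content by CellTiter-Glo luminescence.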
DT40 TDP1 no CPT – qHTS for Inhibitors of human tyrosyl-DNA phosphodiesterase 1 (TDP1): qHTS in cells in absence of CPT. DT40 Tdp1-/- hTDP1 cells, no CPT, ATP luminescence, 48 h. actives 15% (n = 420,000). AID 686978, 2013. Potency, µM (top dose mostly 46.2 µM), inactives show top-dose activity change, negative = growth inhibition, most hits filed as inhibitors; note: potency is the fitted concentration of half-maximal effect; % is set by controls: 0 for no effect and ±100 for the full control effect; nearly all actives have a fitted effect of over 55% in size
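DT40 Tdp1-/-;hTDP1 cells, no CPT (DMSO vehicle only), 400 cells/well; compounds pin-transferred; ≥48 hr, 37 °C; CellTiter-Glo 30 min RT dark, luminescence read.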
Numbers without * were called inactive; ! = not active in a repeat. In the library only some 21% were active in any assay of this set; here they are far more common. Unless noted, calls come from the whole dose curve; as a rule, active = well fitted inhibition curve with a large enough effect; inconclusive = small, poorly fitted or top-dose-only effect; inactive = flat fitted curve, though single readings scatter.

Screening CCOC(=O)C1CCN(Cc2ccc(F)c(Br)c2)CC1 returned D3 ag -48.5, D3 antag -77.7*, IL-1B inflam inh 7.1, ClpP mod 3.1%, DT40 TDP1 CPT -26.1% and DT40 TDP1 no CPT 0.7%.
For Cc1nnc(NC(=O)c2ccc(S(=O)(=O)N(C)Cc3ccccc3)cc2)o1 the results were D3 ag 1.1, D3 antag -72.2*, IL-1B inflam inh 25.9, ClpP mod 0.9%, DT40 TDP1 CPT inconclusive and DT40 TDP1 no CPT 23.1µM*.
For COCCNC(=O)C1(C)Cc2c(-c3ccc(N(C)C)cc3)ccnc2O1 (configuration not stated) the results were D3 ag -3.3, D3 antag 20.5, IL-1B inflam inh 9.5, ClpP mod 4.8%, DT40 TDP1 CPT 5.17µM* and DT40 TDP1 no CPT 4.61µM*.
`Cc1cc(=O)[nH]c(N/N=C/C2=C(N3CCOCC3)C(=C\c3ccc(Cl)cc3)/CC2)n1` gave D3 ag 0.7, D3 antag 9.3, IL-1B inflam inh 14.5, ClpP mod 0.4%, DT40 TDP1 CPT 20.6µM* and DT40 TDP1 no CPT 16.4µM*.
`CC(Nc1cccc(C(=O)NC2CC2)c1)c1nnc(-c2ccccc2)o1` (configuration not stated) gave D3 ag -5.8, D3 antag -10.9, IL-1B inflam inh -10.0, DT40 TDP1 CPT -18.6% and DT40 TDP1 no CPT -25.5%.
For N#Cc1ccc(C(=O)Nc2nnc(-c3cccs3)o2)cc1 the results were D3 ag -2.6, D3 antag -16.9, IL-1B inflam inh 34.1, ClpP mod 1.9%, DT40 TDP1 CPT 5.17µM* and DT40 TDP1 no CPT 7.31µM*.
For COCCNc1nc(NCc2cnc(C)cn2)c2sccc2n1 the results were D3 ag -0.3, D3 antag 22.9, IL-1B inflam inh 0.0, ClpP mod -1.5%, DT40 TDP1 CPT -19.4% and DT40 TDP1 no CPT -19.5%.
COc1cc(/C=N/n2c(-c3ccc4c(c3)NC(=O)CO4)csc2=Nc2cccc(C)c2)ccc1O was read as D3 ag -3.6, D3 antag -4.6, IL-1B inflam inh inconclusive, ClpP mod -0.6%, DT40 TDP1 CPT 13µM* and DT40 TDP1 no CPT inconclusive.
For COC(=O)CSc1ncc2c(n1)-c1ccccc1N(Cc1ccccc1C)S2(=O)=O the results were D3 ag 5.4, ClpP mod -21.3%, DT40 TDP1 CPT -28.1% and DT40 TDP1 no CPT -25.5%.
`COC(=O)C1=C(C)NC(C)=C(C(=O)OC)C1c1ccc2ccccc2n1` gave D3 ag 1.6, D3 antag -18.0, IL-1B inflam inh 9.5, ClpP mod -7.3%, DT40 TDP1 CPT -7.2% and DT40 TDP1 no CPT -16.6%.
Screening COc1cccc(-c2ccc3ncnc(NCc4cnc(C)cn4)c3c2)c1 returned DT40 TDP1 CPT 23.1µM* and DT40 TDP1 no CPT 14.6µM*.
For COc1ccccc1OCCSc1nc(C)c(Cc2ccccc2)c(=O)[nH]1 the results were D3 ag 2.9, D3 antag -4.7, IL-1B inflam inh 42.9, ClpP mod -3.3%, DT40 TDP1 CPT 0.9% and DT40 TDP1 no CPT 10.6%.
COc1cc(NC(=O)CCS(=O)(=O)c2nc(-c3ccc4c(c3)OCO4)cc(C(F)(F)F)n2)cc(OC)c1OC was read as D3 ag 5.0, ClpP mod -0.2%, DT40 TDP1 CPT inconclusive and DT40 TDP1 no CPT 16.4µM*.
For O=C1C(=O)c2ccccc2C(O)=C1C1CCC(c2ccc(Cl)cc2)CC1 (configuration not stated) the results were D3 ag -13.4, D3 antag inconclusive, IL-1B inflam inh 4.8, ClpP mod 2.6%, DT40 TDP1 CPT inconclusive and DT40 TDP1 no CPT 2.31µM*!.
CCOC(=O)c1c(C)[nH]c(C(=O)OCC(=O)Nc2cc(C)ccc2OC)c1C was read as D3 ag -2.9, D3 antag 3.1, IL-1B inflam inh 40.2, ClpP mod -0.6%, DT40 TDP1 CPT 2.59µM* and DT40 TDP1 no CPT 4.11µM*.
For O=C(CCl)NC1(C(=O)O)CCCC1 the results were D3 ag -2.8, D3 antag -5.1, IL-1B inflam inh -1.5, ClpP mod -1.0%, DT40 TDP1 CPT 5.4% and DT40 TDP1 no CPT -4.3%.
For Nc1nonc1-c1nc2ccccc2n1CC(=O)Nc1ccccc1 the results were D3 ag -13.6, D3 antag -17.1, IL-1B inflam inh -11.4, DT40 TDP1 CPT 6.51µM* and DT40 TDP1 no CPT inconclusive.
`CCOc1ccccc1CNCCCSc1nnnn1C` gave D3 ag -18.9, ClpP mod -0.2%, DT40 TDP1 CPT -1.0% and DT40 TDP1 no CPT -15.4%.
Screening Clc1ccccc1Nc1nc(NCc2ccccc2)nc2ccsc12 returned D3 ag 5.7, D3 antag 12.8, IL-1B inflam inh -28.1, ClpP mod 5.1%, DT40 TDP1 CPT 9.2µM* and DT40 TDP1 no CPT 9.2µM*.
For Cn1c(=O)[nH]c(=O)c2c1nc(N1CCCCC1)n2CCCSc1nc2ccccc2s1 the results were D3 ag -11.8, D3 antag -6.8, IL-1B inflam inh inconclusive, ClpP mod 1.1%, DT40 TDP1 CPT 13µM* and DT40 TDP1 no CPT 13µM*.
COc1cc(NC(=O)c2ccc(S(=O)(=O)N(C)c3ccccc3OC)cc2)cc(OC)c1 was read as D3 ag 2.2, D3 antag 13.7, IL-1B inflam inh -3.3, DT40 TDP1 CPT 18.4µM* and DT40 TDP1 no CPT 20.6µM*.
For O=C(NCC1CC1)c1cccc2c1C(=O)c1ccc(N3CCCC3)cc1S2(=O)=O the results were D3 ag 3.9, D3 antag 0.0, IL-1B inflam inh -13.1, ClpP mod 1.0%, DT40 TDP1 CPT inconclusive and DT40 TDP1 no CPT inconclusive.
For CC(C)c1nc(C(=O)N2CCCC(N3CCN(c4cccc(Cl)c4)CC3)C2)cs1 (configuration not stated) the results were D3 ag 19.1, D3 antag 15.7, IL-1B inflam inh inactive, ClpP mod -1.8%, DT40 TDP1 CPT inconclusive and DT40 TDP1 no CPT inconclusive.
Screening COC(=O)[C@@]12C[C@@H](CC(=O)NCc3ccc(OC)c(OC)c3)C(=O)N(Cc3cccc4ccccc34)C1=CCC(C)(C)C2 returned D3 ag -7.2, D3 antag -18.7, IL-1B inflam inh -21.8, ClpP mod -2.9%, DT40 TDP1 CPT inconclusive and DT40 TDP1 no CPT inconclusive.
`COc1ccc(C)cc1-n1cnc2cc(C(=O)NC3CCCC3)ccc21` gave D3 ag -12.7, ClpP mod -3.2%, DT40 TDP1 CPT inconclusive and DT40 TDP1 no CPT inconclusive.
`O=C(CCc1nnc(C2CCCCC2)o1)N1CCC(Oc2cccnc2)CC1` gave D3 ag -5.6, D3 antag 16.5, IL-1B inflam inh -1.5, DT40 TDP1 CPT -6.4% and DT40 TDP1 no CPT -13.3%.

Compound activity as filed in PubChem.
